Tau ThT inhib: qHTS for Inhibitors of Tau Fibril Formation, Thioflavin T Binding. recombinant tau K18 P301L, heparin-induced fibrillization, ThT fluorescence. Potency, µM (titrated, usually from 57.4 µM), hits mostly inhibitors. 270,000 compounds, 2.1% hits. AID 1460, 2008; also: nearly all actives have a fitted effect of over 55% in size
Target sequence (P10636 561-689 P618L limits assumed): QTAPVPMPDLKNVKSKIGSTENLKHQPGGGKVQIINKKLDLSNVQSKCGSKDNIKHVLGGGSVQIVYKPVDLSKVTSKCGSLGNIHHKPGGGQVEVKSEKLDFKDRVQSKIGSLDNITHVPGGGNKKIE
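Tau K18 P301L fragment (15 uM unlabeled plus 0.24 uM Alexa 594-labeled) in 100 mM sodium acetate pH 7 with compound, fibrillization induced by 20 uM heparin for 6 hr at 37 C. Thioflavin T (30 uM) added, fluorescence read after 1 hr (ex 450, em 510 nm).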
Tau fluor counter: Counterscreen qHTS for Inhibitors of Tau Fibril Formation, Fluorescence Polarization | 280,000 compounds, 0.93% hits | tau K18 P301L (four-repeat tau fragment) Alexa594 fluorescence, heparin fibrillization | Potency, µM (highest dose often 57.7 µM); also: nearly all actives have a fitted effect of over 55% in size
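Human K18 P301L tau (15 uM unlabeled plus 0.24 uM Alexa 594-labeled, final) in 100 mM sodium acetate pH 7 was mixed with compound and 20 uM heparin and incubated 6 hr at 37 C.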
Tau FP inhib: qHTS for Inhibitors of Tau Fibril Formation, Fluorescence Polarization; 280,000 compounds, 0.39% hits; AID 1468, 2008; Microtubule-associated protein tau (Homo sapiens), P10636; Potency, µM (series often up to 57.7 µM), usual class: inhibitors; K18 P301L tau heparin fibrillization, Alexa594 FP, 6 h; also: nearly all actives have a fitted effect of over 55% in size
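FP of Alexa 594-tau after heparin (20 uM) induction. Substrate: human K18 P301L, 15 uM unlabeled, 0.24 uM labeled. Buffer 100 mM sodium acetate pH 7. 6 hr, 37 C.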
VP16 counter: VP16 counterscreen qHTS for inhibitors of ROR gamma transcriptional activity; Potency, µM (highest dose often 53.6 µM), usual class: inhibitors; 310,000 compounds, 3.5% hits; Drosophila S2 Gal4-VP16 UAS-luciferase, luminescence, 20 h; AID 2546, 2010;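 also: Gal4-VP16 expression switched on by copper sulfate through the metallothionein promoter; nearly all actives have a fitted effect of over 50% in size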
RORgamma inh: qHTS for inhibitors of ROR gamma transcriptional activity | Drosophila S2 Gal4-RORgamma UAS-luciferase reporter, 20 h | Potency, µM (doses to about 53.6 µM), most hits filed as inhibitors | 310,000 compounds, 5.4% hits; also: nearly all actives have a fitted effect of over 60% in size
Target sequence (P51450 whole entry, looked up, the tested form may be a part): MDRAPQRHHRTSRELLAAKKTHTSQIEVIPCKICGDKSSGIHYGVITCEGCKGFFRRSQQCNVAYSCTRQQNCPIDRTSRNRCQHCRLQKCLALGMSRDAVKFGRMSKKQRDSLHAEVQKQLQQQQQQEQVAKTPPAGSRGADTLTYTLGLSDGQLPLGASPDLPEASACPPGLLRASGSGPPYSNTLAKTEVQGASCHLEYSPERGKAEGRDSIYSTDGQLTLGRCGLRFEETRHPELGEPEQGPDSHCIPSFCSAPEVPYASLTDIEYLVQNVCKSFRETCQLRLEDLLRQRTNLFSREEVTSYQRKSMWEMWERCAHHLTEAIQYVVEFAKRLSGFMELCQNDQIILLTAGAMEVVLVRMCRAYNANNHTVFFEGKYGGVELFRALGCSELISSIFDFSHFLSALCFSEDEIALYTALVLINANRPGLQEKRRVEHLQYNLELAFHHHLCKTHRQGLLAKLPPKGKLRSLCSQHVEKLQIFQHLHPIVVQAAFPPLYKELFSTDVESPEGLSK
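Luciferase reporter read in Schneider cells carrying Gal4-RORγ (mouse) and UAS-Photinus luciferase; cells given compound 1 h before 700 uM copper sulfate induction, then incubated 20 h at ambient temperature.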
Large screens that a line does not name were inactive; [ ] = remark or other dose. Hits are enriched below; roughly 7.3% of the tested compounds scored in any of these assays. Calls follow the shape of the dose curve; as a rule, active = well fitted curve in the direction sought with a large enough effect; inconclusive = small, poorly fitted or top-dose-only effect, or another doubt; inactive = no such curve, though single readings can be large; an effect the other way counts as inactive or inconclusive.

Cc1cccc(NC(=O)c2c([N+](=O)[O-])cnn2C)c1	none (no result: Tau ThT inhib, Tau fluor counter, Tau FP inhib)
CCOC(=O)c1cccc(NC(=O)c2cnc(N3CCCCC3)c3ccccc23)c1	none (no result: VP16 counter, RORgamma inh)
Clc1cccc(-c2nc3ccccn3c2Nc2ccc3c(c2)OCCO3)c1	Tau ThT inhib inconclusive, Tau fluor counter 7.9µM[quencher], Tau FP inhib inconclusive (no result: VP16 counter, RORgamma inh)
COc1cccc(Nc2ncc3nc(-c4ccc(F)cc4)c(=O)n(C[C@H]4CCCO4)c3n2)c1	none (no result: Tau ThT inhib, Tau fluor counter, Tau FP inhib)
Cc1ccc(-c2cc(C(=O)N/N=C/c3ccc([N+](=O)[O-])o3)c3ccccc3n2)o1	VP16 counter inconclusive, RORgamma inh 13µM (no result: Tau ThT inhib, Tau fluor counter, Tau FP inhib)
CSc1nnc(-c2ccccc2)o1	none
CCOC(=O)c1ccc(NC(=O)C(=O)NCCc2ccc(OC)cc2)cc1	Tau ThT inhib inconclusive
Cc1[nH]nc(-c2ccc(O)cc2O)c1-c1nc2ccccc2s1	Tau fluor counter inconclusive, Tau FP inhib inconclusive
NC(N)=NCCC[C@H](N)C(=O)NCC(=O)N[C@@H](CC(=O)O)C(=O)O	none (no result: Tau ThT inhib, Tau fluor counter, Tau FP inhib)
CC(C)CC(NC(=O)C(COC(C)(C)C)NC(=O)C(Cc1ccc(O)cc1)NC(=O)C(CO)NC(=O)C(Cc1c[nH]c2ccccc12)NC(=O)C(Cc1cnc[nH]1)NC(=O)C1CCC(=O)N1)C(=O)NC(CCCN=C(N)N)C(=O)N1CCCC1C(=O)NNC(N)=O (configuration not stated)	none (no result: Tau ThT inhib, Tau fluor counter, Tau FP inhib)
O=C(NNc1nc(-c2ccccc2)cs1)c1ccco1	Tau ThT inhib 11.2µM, Tau fluor counter inconclusive, Tau FP inhib inconclusive, VP16 counter 5.01µM, RORgamma inh 3.55µM
C=CCc1c(C)nc(-c2ccccc2)nc1Nc1ccccc1O	Tau fluor counter inconclusive, RORgamma inh inconclusive
COc1cccc(N2CCN(C(=S)Nc3ccc(C)cc3C)CC2)c1	RORgamma inh 5.6µM (no result: Tau ThT inhib, Tau fluor counter, Tau FP inhib)
O=C(COc1ccc(Cl)cc1)NCCc1csc(-c2ccc(C(F)(F)F)cc2)n1	none (no result: VP16 counter, RORgamma inh)
COc1ccccc1Nc1ccc(N)cc1	Tau ThT inhib 16µM, Tau fluor counter inconclusive, Tau FP inhib inconclusive
Cc1nn(-c2ccccc2)cc1/C=N/NC(N)=S	VP16 counter 4.5µM, RORgamma inh 2.5µM
Cc1ccnc(NC(=O)c2sc3ccccc3c2Cl)c1	VP16 counter 1.41µM, RORgamma inh 0.282µM
CCOC(=O)C1=C(c2cccc(F)c2)NC(=S)NC1C (configuration not stated)	VP16 counter inconclusive, RORgamma inh 14µM
Cc1ccsc1/C=N/NC(=O)c1ccccn1	VP16 counter inconclusive
O=C(N/N=C/C=C/c1ccccc1[N+](=O)[O-])c1cccs1	Tau ThT inhib inconclusive, VP16 counter inconclusive, RORgamma inh inconclusive
COc1ccc(-c2oc3ccccc3c2C(=O)Oc2ccccc2)cc1	none (no result: Tau ThT inhib, Tau fluor counter, Tau FP inhib)
N#CC1=C(N)SC2(CCCCC2)SC1c1ccccc1 (configuration not stated)	Tau ThT inhib inconclusive, VP16 counter inconclusive, RORgamma inh 6.3µM
Cc1cccc(OC(C)C(=O)N2CCC(c3nc4ccccc4o3)CC2)c1C (configuration not stated)	none (no result: VP16 counter, RORgamma inh)
Cc1cccc(C(=O)N/N=C/c2cc(Br)c(Br)o2)c1	Tau ThT inhib inconclusive, VP16 counter inconclusive, RORgamma inh 11µM
CCCCCCCCOc1c(OC)cc(/C=C/C(=O)N2CCN(c3ccc(C)c(C)c3)CC2)cc1OC	none (no result: Tau ThT inhib, Tau fluor counter, Tau FP inhib)
COCCCNC(=S)N/N=C/c1ccccc1O	VP16 counter 3.55µM, RORgamma inh 0.562µM
COc1ccc(-c2cc(C(=O)Nc3c(C)nn(Cc4ccc(C)cc4)c3C)no2)cc1OC	Tau ThT inhib inconclusive (no result: VP16 counter, RORgamma inh)
S=C(NCCSCc1c(Cl)cccc1Cl)Nc1ccccc1	Tau fluor counter inconclusive, Tau FP inhib inconclusive, VP16 counter 5µM, RORgamma inh 2µM
CC(NC(=S)Nc1cccc(C(F)(F)F)c1)C(C)(C)C (configuration not stated)	VP16 counter 10µM, RORgamma inh 3.16µM
Cc1cccc(NC(=O)c2c(NC(=O)c3ccco3)sc3c2CCC(C)C3)c1 (configuration not stated)	none (no result: VP16 counter, RORgamma inh)
CCOc1ccc(N(CC)S(=O)(=O)c2cc(Br)cc3c2N(C(C)=O)C(C)C3)cc1 (configuration not stated)	none (no result: VP16 counter, RORgamma inh)
CCS(=O)(=O)N1CCC2(CC1)OC(=O)C(C)=C2C(=O)NCc1ccc(OC)c(OC)c1	none (no result: VP16 counter, RORgamma inh)
CC(C)CC(=O)/C(=C/c1ccc(N(C)C)cc1)n1cncn1	none (no result: Tau ThT inhib, Tau fluor counter, Tau FP inhib)
C=CCn1c(-c2ccc(F)cc2)n[nH]c1=S	Tau ThT inhib inconclusive, VP16 counter inconclusive, RORgamma inh 7.9µM
CC1CN(C(=S)NC(=O)c2ccc(Cl)cc2)CC(C)O1 (configuration not stated)	VP16 counter 0.794µM, RORgamma inh 1.58µM (no result: Tau ThT inhib, Tau fluor counter, Tau FP inhib)
Cn1cc(/C=N/NC(N)=S)c2ccccc21	Tau ThT inhib inconclusive, VP16 counter 22µM, RORgamma inh inconclusive
COc1ccc(-n2c(=O)c3c4c(sc3n3c(=S)[nH]nc23)CCCC4)cc1	VP16 counter 13µM, RORgamma inh 7.9µM
CC(C)OC(=O)CN1C(=O)S/C(=C/c2ccc(N3CCCCC3)o2)C1=O	Tau ThT inhib inconclusive, VP16 counter 13µM, RORgamma inh inconclusive
CN(C)CCCNc1cc(C(C)(C)C)nc2c(-c3ccc(Cl)cc3)cnn12	Tau ThT inhib inconclusive, Tau fluor counter 15.8µM[quencher], VP16 counter 14.1µM, RORgamma inh 2µM
COc1ccc(C(=O)Nc2ccccn2)cc1	none
CN(c1ccccc1)S(=O)(=O)c1ccc(C(=O)Nc2nnc(-c3ccc(F)cc3)o2)cc1	VP16 counter 1.6µM, RORgamma inh 1µM
Cc1sc2ncnc(NCC3COc4ccccc4O3)c2c1C (configuration not stated)	VP16 counter 1µM, RORgamma inh inconclusive
C/C(Cc1ccccc1)=N\NC(=O)c1ccccn1	none (no result: Tau ThT inhib, Tau fluor counter, Tau FP inhib)
O=c1c(O)c(-c2ccccc2)oc2ccccc12	VP16 counter 7.1µM, RORgamma inh 4µM
O=c1c(-c2cc(F)cc(F)c2)nc2cnc(N3CCNCC3)nc2n1Cc1cccs1	VP16 counter inconclusive, RORgamma inh 2.8µM (no result: Tau ThT inhib, Tau fluor counter, Tau FP inhib)
CC(C)C[C@H](N)C(=O)N[C@H](C(=O)N[C@@H](CCCN=C(N)N)C(=O)N[C@H](CS)C(=O)NCC(=O)N[C@@H](CCCCN)C(=O)N[C@@H](Cc1cnc[nH]1)C(=O)N[C@@H](CO)C(=O)N[C@@H](CCCN=C(N)N)C(=O)O)C(C)C	none (no result: Tau ThT inhib, Tau fluor counter, Tau FP inhib)
N#Cc1ccccc1NC(=O)CNc1ccc(Cl)c(C(F)(F)F)c1	Tau fluor counter inconclusive, VP16 counter 11.2µM, RORgamma inh inconclusive
Cc1nc(S/C(=C/c2ccc(-c3cccc(Cl)c3)o2)C(=O)O)n[nH]1	Tau ThT inhib 2.8µM, VP16 counter 3.5µM, RORgamma inh 1.3µM

High-throughput results as filed in PubChem BioAssay.
